# Laboratory results published in PubChem BioAssay AID651910 (Vanderbilt Specialized Chemistry Center, 2012).
# Active and inactive are the calls of the source. No rule for the calls is given here.
# Molecular target: Polyamine deacetylase HDAC10 (Homo sapiens) (UniProt Q969S8)
# Assay: HDAC10 deacetylase inhibition, profiling panel, selectivity assay for E-cadherin restoration project, biochemical, human (AID 651910)
# Settings: recombinant HDAC10, fluorogenic peptide substrate, deacetylation; series mostly up to 10 µM
# Polyamine deacetylase HDAC10 (Homo sapiens), sequence (Q969S8 whole entry, looked up): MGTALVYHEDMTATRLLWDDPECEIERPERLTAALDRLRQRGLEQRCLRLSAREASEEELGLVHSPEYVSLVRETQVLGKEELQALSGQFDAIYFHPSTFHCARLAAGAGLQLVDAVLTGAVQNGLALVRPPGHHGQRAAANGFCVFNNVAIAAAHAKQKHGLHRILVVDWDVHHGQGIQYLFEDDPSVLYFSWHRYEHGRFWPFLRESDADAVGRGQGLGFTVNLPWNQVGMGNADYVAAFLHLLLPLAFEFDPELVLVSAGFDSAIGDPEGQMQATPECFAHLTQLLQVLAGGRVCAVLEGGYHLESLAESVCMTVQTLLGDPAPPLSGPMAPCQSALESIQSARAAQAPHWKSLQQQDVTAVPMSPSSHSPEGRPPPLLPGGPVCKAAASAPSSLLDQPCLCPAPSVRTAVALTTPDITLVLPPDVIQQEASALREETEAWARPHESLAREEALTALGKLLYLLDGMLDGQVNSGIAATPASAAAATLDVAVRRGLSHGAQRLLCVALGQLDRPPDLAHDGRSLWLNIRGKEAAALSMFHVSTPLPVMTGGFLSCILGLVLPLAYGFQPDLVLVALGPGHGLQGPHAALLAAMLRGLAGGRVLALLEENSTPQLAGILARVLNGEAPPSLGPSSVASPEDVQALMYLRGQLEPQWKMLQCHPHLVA
structure (smiles),measurement,value
O=C(NCCCNC(=O)c1ccc[nH]c1=O)c1cc(-c2ccccc2)on1,outcome,inactive
